Data taken from the supplement of paper PMC6555819.

Tests used:
Assay in all cases: PBM binding z-score (relative to random genomic background probes); higher = stronger binding; sequences stand for … in GC…GCGATTGACAGCGTAGAATGAAGG
[1] = system: FXR:RXRa (NR concentration 270 nM, RXRa partner concentration 90 nM)
Outline: (§1)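 Custom Agilent 4×180K protein-binding microarrays carried double-stranded probes. Their 34-nt variable regions held direct-repeat seeds, single-nucleotide variants, half-site ablations and random human genomic background sequences. Arrays were incubated 1 h with ligand-free nuclear receptor dimers in PBS pH 7.4, 2% milk, 0.02% Triton X-100, 1 mM DTT, 0.2 mg/mL BSA and 0.4 mg/ml salmon testes DNA. Antibodies against each partner (one per run) detected binding, and scanned fluorescence was regression-normalized. Binding z-scores use random background probes as reference.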

[2] = system: LXRa:RXRa (NR concentration 270 nM, RXRa partner concentration 90 nM)
Outline: as §1

[3] = system: LXRa homodimer (NR concentration 270 nM)
Outline: as §1

[4] = system: LXRb:RXRa (NR concentration 270 nM, RXRa partner concentration 90 nM)
Outline: as §1

[5] = system: LXRb homodimer (NR concentration 270 nM)
Outline: as §1

[6] = system: PPARa:RXRa (NR concentration 270 nM, RXRa partner concentration 90 nM)
Outline: as §1

[7] = system: PPARg:RXRa (NR concentration 180 nM, RXRa partner concentration 90 nM)
Outline: as §1

[8] = system: PPARg:RXRa 270nM:90nM, anti-RXR (NR concentration 270 nM, RXRa partner concentration 90 nM)
Outline: as §1

[9] = system: PPARg:RXRa 30nM:10nM, anti-RXR (NR concentration 30 nM, RXRa partner concentration 10 nM)
Outline: as §1

[10] = system: PPARg:RXRa 90nM:30nM, anti-RXR (NR concentration 90 nM, RXRa partner concentration 30 nM)
Outline: as §1

[11] = system: PPARg:RXRa DBDmut IVT, anti-RXR (DBD mutation: RXRa K156A/R161A, NR concentration 270 nM, RXRa partner concentration 90 nM)
Outline: as §1

[12] = system: PPARg:RXRa IVT, anti-PPARg (NR concentration 270 nM, RXRa partner concentration 90 nM)
Outline: as §1

[13] = system: PPARg DBDmut:RXRa IVT, anti-PPARg (DBD mutation: PPARg1 K132A/R137A, NR concentration 270 nM, RXRa partner concentration 90 nM)
Outline: as §1

[14] = system: PPARg DBDmut IVT, anti-PPARg (DBD mutation: PPARg1 K132A/R137A, NR concentration 270 nM)
Outline: as §1

[15] = system: PPARg homodimer (NR concentration 180 nM)
Outline: as §1

[16] = system: PXR:RXRa (NR concentration 270 nM, RXRa partner concentration 90 nM)
Outline: as §1

[17] = system: PXR homodimer (NR concentration 270 nM)
Outline: as §1

[18] = system: RARa:RXR (NR concentration 270 nM, RXRa partner concentration 90 nM)
Outline: as §1

[19] = system: RARa homodimer (NR concentration 270 nM)
Outline: as §1

[20] = system: RARb:RXRa (NR concentration 270 nM, RXRa partner concentration 90 nM)
Outline: as §1

Sequence	PBM binding z-score [1]	PBM binding z-score [2]	PBM binding z-score [3]	PBM binding z-score [4]	PBM binding z-score [5]	PBM binding z-score [6]	PBM binding z-score [7]	PBM binding z-score [8]	PBM binding z-score [9]	PBM binding z-score [10]	PBM binding z-score [11]	PBM binding z-score [12]	PBM binding z-score [13]	PBM binding z-score [14]	PBM binding z-score [15]	PBM binding z-score [16]	PBM binding z-score [17]	PBM binding z-score [18]	PBM binding z-score [19]	PBM binding z-score [20]
CCGCCTGGGGCAAGGTTACCATAACGCACAGCCA	0.284	0.783	-0.315	0.56	-1.07	1.21	0.654	0.637	-0.339	0.253	-0.567	0.525	-0.637	-1.46	0.471	0.34	-0.119	0.916	-0.239	1.61
TCTTGGAGGACACGAAGGTCAGAGCTTTCCAGAG	1.51	1.47	0.0796	1.27	-0.69	2.1	0.905	2.2	2.51	2.31	2.12	2.46	-0.251	-0.635	0.788	1.93	0.605	1.86	-0.208	3.36
CGTCAAAGTTCAAGGTAACGGAACAGAAAGCAGC	6.15	5.59	2.26	3.12	0.735	4.63	4.57	5.32	2.47	4.21	0.343	2.24	0.485	0.919	1.96	3.99	2.13	3.36	1.04	5.07
AGAACGACGGCACGCTGAGTTGATAGCAGAGTAG	-0.194	-0.427	-0.906	-0.149	-1.06	-0.667	0.557	-0.503	-0.345	-0.753	-0.407	-0.737	-0.755	-1.05	-0.628	-0.462	0.0818	-0.447	-0.252	-0.524
CCTCGGAGGGCAACAGGAGGTCAGAGCTGCCAGA	2.19	3.83	1.29	2.23	-0.758	3.02	0.969	1.32	-0.587	0.405	0.555	1.54	-1.74	-1.13	1.67	3.35	-0.207	3.63	0.286	3.71
CAAACTAGGTTAAAGGTCAAAGTCGAGCCAACCA	6.87	6.3	5.27	6	2.67	7.07	13.2	11	14.1	13.4	7.78	8.2	3.63	3.37	5.35	6.11	1.51	7.9	3.41	4.76
GATACAGGGTCAGCTAGAGGCCAGAGTGTGGAAA	4.82	3.13	-0.348	2.53	-0.522	4.62	3.38	3.34	0.644	2.07	0.974	2.4	-0.57	-0.662	3.47	3.5	0.00381	4.66	-0.116	4.25
CCAGCCAGGTGAAAGGTAACTCAGTCTGGTACGC	0.269	0.156	-0.445	0.354	-1.15	3.65	6.97	6.34	5.76	7.61	2.75	3.85	-0.331	-0.965	1.03	0.479	-0.522	1.32	-0.603	0.935
ACTAGTTGGTGAGCTGAGGTCACACACAATTCGG	2.78	2.49	1.5	2.85	0.277	3.35	1.49	2.09	0.341	1.3	0.913	1.97	0.121	0.0784	2.24	4.76	1.9	4.65	0.439	2.98
TCGAGTAGATTACCAATGGGGCATTCAGCTTTCT	-0.309	-0.307	-0.306	0.0449	-0.399	-0.126	-0.221	-0.0351	0.935	0.435	0.795	-0.396	-0.19	-0.114	-0.291	-0.345	-0.382	-0.208	-0.677	-0.295
TCTTCTAGGTCAGTTGGTCAGCTAACGAGCTGCC	2.21	1.87	0.567	1.71	3.5	2.99	3.77	4.43	4.38	4.54	6.39	6.42	3.22	3.33	2.21	1.3	0.447	1.58	1.05	3.79
TCTAGCAGGCCAGAGGGTCATTCAAGAGGTACGG	1.45	1.27	-0.353	1.51	-1.01	2.71	1.54	3.08	2.26	2.98	0.912	0.374	-1.21	-1.66	0.751	2.2	-0.364	2.79	-0.545	2.17
GTACTAAGGTGAATAGGTCGTTGATGAGTAGGCG	1.68	1.21	0.221	0.926	0.00742	2.75	1.77	2.5	0.778	1.53	2.8	3.12	0.603	0.0798	1.34	1.22	0.545	2.45	1.14	2.62
CATCCAAGGTCAGAGAGGTCAGTGAATGCCGAGT	6.31	5.84	4.54	4.58	1.57	5.23	4.13	4.43	1.5	2.83	2.91	3.85	0.635	-0.591	4.41	6.17	12	5.72	3.06	5.38
